The test deals with E3 ubiquitin-protein ligase XIAP (Homo sapiens) (UniProt P98170). Briefly: XIAP binders, primary screen, biophysical, small-molecule microarray, fluorescence 635 nm (AID 1181).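 Note: score merges 667 nm emission and signal to noise over triplicate slides.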 Particulars: small-molecule microarray binding, higher = more signal.
Sequence of E3 ubiquitin-protein ligase XIAP (Homo sapiens) (P98170 whole entry, looked up): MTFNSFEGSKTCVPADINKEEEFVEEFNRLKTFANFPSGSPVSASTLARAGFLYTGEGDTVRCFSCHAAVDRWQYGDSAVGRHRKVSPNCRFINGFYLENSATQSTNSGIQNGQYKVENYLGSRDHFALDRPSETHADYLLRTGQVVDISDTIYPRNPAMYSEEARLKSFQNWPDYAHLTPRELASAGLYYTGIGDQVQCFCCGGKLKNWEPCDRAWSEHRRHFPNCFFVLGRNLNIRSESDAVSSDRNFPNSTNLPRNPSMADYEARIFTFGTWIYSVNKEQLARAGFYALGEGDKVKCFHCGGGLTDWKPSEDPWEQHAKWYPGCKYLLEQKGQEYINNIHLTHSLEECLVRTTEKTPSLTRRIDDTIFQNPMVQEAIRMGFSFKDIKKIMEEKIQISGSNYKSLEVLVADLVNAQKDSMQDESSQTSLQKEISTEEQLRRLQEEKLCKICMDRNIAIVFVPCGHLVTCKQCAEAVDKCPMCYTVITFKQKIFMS
As to `CCOC(=O)NN=C1C[C@@H](O)[C@@H](O)[C@@H]2[C@@H]3C(=O)N(CC)C(=O)[C@@H]3CC[C@@H]12`, the composite z-score was -0.105.

For `O=C(CS)NCCCCCNC(=O)[C@@H]1C[C@@H]2C(=O)N[C@@H](Cc3ccccc3)C(=O)N2[C@@H]1c1ccc(O)cc1`, the composite z-score was -0.0282.

Consider `C=CC[C@]1(C(=O)NCc2ccccc2)N=C(c2ccc(OCCCO)cc2)O[C@H]1c1ccccc1`, for which the composite z-score was -0.102.

With `O=C1[C@H]2[C@H]3[C@H](O)[C@H](O)CC(=NOCc4ccccc4)[C@H]3CC[C@H]2C(=O)N1c1cccc(Oc2ccccc2)c1`, the composite z-score is -0.193.

For `COC(=O)CC=C[C@@H](C)[C@H](OC)c1ccccc1Br`, the composite z-score is -0.241.

For the molecule `CCN1C(=O)[C@H]2[C@H]3[C@H](O)C=CC(=O)[C@@H]3CC[C@H]2C1=O`, the composite z-score was -0.133.

Values taken from PubChem BioAssay.
